In PubChem BioAssay AID777 (Sanford-Burnham Center for Chemical Genomics, 2007):
In all, about 96,000 compounds went through this assay and about 19,000 (20%) were called active.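 Rule for the calls: active = blocking of liver enzyme CYP2C9 beyond about 50% at 5 µM (limit read from the data); inactive = the rest.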 The list is a sample of the results.

Target: Cytochrome P450 2C9 (Homo sapiens) (UniProt P11712)
Assay: blockers of cytochrome P450 2C9 activity – biochemical, luminescence, ADME assay, primary screen (AID 777)
Conditions: CYP2C9 Supersomes, luciferin-H conversion, at 5 µM, active compounds read high

Cytochrome P450 2C9 (Homo sapiens), sequence (P11712 whole entry, looked up): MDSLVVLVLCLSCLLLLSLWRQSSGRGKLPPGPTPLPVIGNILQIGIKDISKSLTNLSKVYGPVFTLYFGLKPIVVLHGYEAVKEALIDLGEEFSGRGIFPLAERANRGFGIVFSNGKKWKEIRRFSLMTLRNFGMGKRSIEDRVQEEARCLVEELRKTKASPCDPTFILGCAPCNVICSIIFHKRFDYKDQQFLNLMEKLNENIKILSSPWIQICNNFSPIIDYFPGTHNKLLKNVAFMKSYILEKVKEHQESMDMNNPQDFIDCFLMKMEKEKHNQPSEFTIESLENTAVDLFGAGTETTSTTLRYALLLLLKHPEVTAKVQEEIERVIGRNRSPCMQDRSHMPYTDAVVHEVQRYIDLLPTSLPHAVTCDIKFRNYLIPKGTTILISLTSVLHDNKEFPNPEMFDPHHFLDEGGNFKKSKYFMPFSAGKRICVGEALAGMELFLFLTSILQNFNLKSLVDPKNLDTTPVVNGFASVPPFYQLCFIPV

Row | Compound | inhibition
1 | Oc1c(C=Nc2cccc3nsnc23)ccc2ccccc12 | -15.3% (inactive)
2 | CCOCCCN1C(=O)CN(C2CCCCC2)C(=O)C1c1ccc(OCC)c(OC)c1 (configuration not stated) | 15.3% (inactive)
3 | COc1ccc(C2CC(=O)C=C(NCC3CCCO3)C2)cc1 (configuration not stated) | 9.3% (inactive)
4 | CCOc1ccc(Nc2oc(Cc3ccccc3)nc2C#N)cc1 | 78.1% (active)
5 | c1ccc(CCc2nc(-c3ccncc3)no2)cc1 | 93% (active)
6 | CSc1nc(O)c(Cc2ccccc2)c(=O)[nH]1 | 7.9% (inactive)
7 | O=C(O)CCC(=O)N(Cc1ccco1)c1nc(-c2ccccc2)cs1 | 5.2% (inactive)
8 | CC(=O)OCc1cc(=O)n(C)c(=O)n1C | -5.9% (inactive)
9 | Cc1nn(-c2ccccc2)c2sc(C(=O)N(Cc3ccco3)C(C)C(=O)NC(C)(C)C)cc12 (configuration not stated) | 65.2% (active)
10 | CCN(c1ccc2c(c1)OCO2)S(=O)(=O)c1cc(Br)cc2c1N(C(=O)C1CC1)CC2 | 33.6% (inactive)
11 | Cc1ccc(C2CC(c3cccc(Br)c3)n3nc(N)nc3N2)cc1 (configuration not stated) | 5.1% (inactive)
12 | COC(=O)Cc1nc2ccccc2[nH]1 | 7.9% (inactive)
13 | O=C(Nc1ncccn1)c1cccs1 | -3.3% (inactive)
14 | COCCCn1c(Cc2csc(Nc3cccc(Cl)c3)n2)nnc1SCC(=O)OC1CCCCC1 | 44.3% (inactive)
15 | c1cnc(Nc2nc(-c3ccc4ccccc4c3)cs2)nc1 | -3.5% (inactive)
16 | O=C(NCc1cn2ccsc2n1)Nc1ccc(Cl)cc1 | 13.6% (inactive)
17 | CCOc1cccc(NC(=O)C2CCCN(S(=O)(=O)c3ccc(OC)cc3)C2)c1 (configuration not stated) | 21.3% (inactive)
18 | O=C(CSc1ncccn1)NC(=O)NCc1ccccc1 | 5.8% (inactive)
19 | O=C(c1cccs1)N1CCC(c2nc3ccccc3s2)CC1 | 60.9% (active)
20 | C=CCNc1nc(N)c(C(=C(C#N)C#N)c2ccccc2)s1 | 69.6% (active)
21 | O=C1CCCc2c1nc(-c1cccc(Cl)c1)n2O | 11.3% (inactive)
22 | CCc1nnc(NC(=O)CCC(=O)NCc2ccccc2OC)s1 | -14.5% (inactive)

Row | Compound | inhibition
23 | Cc1cc(=O)cc(C)[nH]1 | -13.9% (inactive)
24 | COc1ccc(-c2nc(CS(=O)CC(=O)N3CCc4ccccc4C3)c(C)o2)cc1 (configuration not stated) | 40.4% (inactive)
25 | COc1ccc(C(=O)n2nc(-c3ccc(Cl)cc3)nc2N)cc1OC | -12.4% (inactive)
26 | COC(=O)CN1C(C)=Nc2ccc(Br)cc2C1c1ccccc1 (configuration not stated) | -8.5% (inactive)
27 | Cc1ccc(C(=O)NNC(=O)OC(C)(C)C)c(Cl)c1 | 1.9% (inactive)
28 | NC(=S)c1ccc(C(N)=S)o1 | 23.3% (inactive)
29 | C=CCNC(=O)c1ccc(C)c(Br)c1 | -17.9% (inactive)
30 | O=C(c1ccco1)N(Cc1nc2ccccc2c(=O)[nH]1)C1CCCC1 | -20.5% (inactive)
31 | O=C(CCl)NNc1cccc(Cl)n1 | 10.1% (inactive)
32 | O=C(O)CCCC(=O)Nc1ccccc1-n1ccnc1 | 0.8% (inactive)
33 | Cc1cccc(NC(=O)CN2C(=O)CNC2=O)c1 | -16.3% (inactive)
34 | CCc1ccc2oc(-c3ccc(N)cc3)nc2c1 | -59.8% (inactive)
35 | COC(=O)CNS(=O)(=O)c1ccc(OC)cc1 | -0.5% (inactive)
36 | Cc1nn(Cc2ccccc2Cl)c(C)c1NC(=O)Cn1nc([N+](=O)[O-])c(Cl)c1C | 11% (inactive)
37 | Cn1c2c(c(=O)n(C)c1=O)C(c1ccc(O)cc1)Nc1ccccc1O2 (configuration not stated) | 19.1% (inactive)
38 | CCOc1ccc(N=C2SC(C(=O)O)CC(=O)N2C)cc1 (configuration not stated) | -4.3% (inactive)
39 | COc1cccc(/C=N\Nc2nncc(-c3ccccc3)n2)c1 | 5.6% (inactive)
40 | CCCCNC(=O)CCn1c(=S)[nH]c2cc3c(cc2c1=O)OCO3 | 36.3% (inactive)
41 | CCOc1cc(CN2CCN(C(=O)CC(C)C)CC2)ccc1OC | -24.7% (inactive)
42 | O=S(=O)(c1cccc2nonc12)N1CCN(c2cccc(Cl)c2)CC1 | 12.3% (inactive)
43 | CC(=O)Oc1cccc(N2C(=O)C3CC=C(Cl)CC3C2=O)c1 (configuration not stated) | 3.2% (inactive)
44 | Cc1cc(C)cc(N(C(C)C(=O)Nc2c(C)n(C)n(-c3ccccc3)c2=O)S(C)(=O)=O)c1 (configuration not stated) | 16.6% (inactive)

Row | Compound | inhibition
45 | COc1ccc(CC(NC(C)=O)C(=O)NC2CCN(C(=O)Nc3ccc(C#N)cc3)CC2)cc1OC (configuration not stated) | 9.3% (inactive)
46 | O=C(CCc1ccccc1)Nc1ccc(NC(=O)C2CC2)nc1 | 25.9% (inactive)
47 | COc1ccc(Nc2ncc(C(=O)N3CCN(c4ccccc4OC)CC3)c3ccccc23)cc1 | 65.9% (active)
48 | O=[N+]([O-])c1ccccc1OCCCCN1CCCCC1 | -4% (inactive)
49 | CCCCn1c(CCCNC(=O)CC)nc2ccccc21 | -16.5% (inactive)
50 | Cc1csc(NC(=O)NC2(C(F)(F)F)Oc3ccccc3O2)n1 | -6.5% (inactive)
51 | O=C(NCCc1ccccc1)/C(=C\c1ccc([N+](=O)[O-])cc1)NC(=O)c1ccccc1 | 3.8% (inactive)
52 | Cc1cccc(N2CCN(C(=O)CN(C)S(=O)(=O)c3ccc4c(c3)CCC(=O)N4)CC2)c1C | 51% (active)
53 | COc1ccccc1C(=O)Oc1ccc(N2C(=O)CCC2=O)cc1 | -113% (inactive)
54 | O=C(/C=C/c1ccc(Cl)cc1Cl)c1cccnc1 | 14.7% (inactive)
55 | O=C(O)CCC(=O)N(Cc1cccs1)Cc1cccs1 | 31.5% (inactive)
56 | c1ccc2c(CSCc3nc4ccccc4[nH]3)cccc2c1 | 85.1% (active)
57 | COc1ccc(NC(=O)c2c(C)oc3c2CCCC3)cc1 | 15.4% (inactive)
58 | CCCN1Cc2cccc(C(=O)NCc3ccccc3)c2C1=O | 16.3% (inactive)
59 | CC(C)(C)c1cc2cccnc2n1Cc1cccc(F)c1 | 6.5% (inactive)
60 | CCOC(=O)c1c(C)c(C(=O)NCCc2ccc(S(N)(=O)=O)cc2)c(C)n1CC | 16.4% (inactive)
61 | COc1ccc(C(c2nnnn2C2CCCCC2)N2CCN(c3ccccc3F)CC2)cc1 (configuration not stated) | 73.7% (active)
62 | CC(C)(C)c1cc(=O)n2c(nc3ccccc32)[nH]1 | 52% (active)
63 | Cc1nn(-c2ncc(C(F)(F)F)cc2Cl)c(=O)n1-c1ccccc1 | -45.3% (inactive)
64 | Cc1ccc(S(=O)(=O)NC(C)C(=O)Nc2ccccc2C(=O)N2CCCC2)cc1 (configuration not stated) | 44.1% (inactive)
65 | C=CCn1c(SCc2cc(C(=O)OC)c(C)o2)nnc1-c1ccncc1 | 57.4% (active)
66 | O=c1c2ccccc2nc2n1C(CSCc1cccc(C(F)(F)F)c1)CS2 (configuration not stated) | 38.6% (inactive)

Row | Compound | inhibition
67 | Cc1nnc(SCC(=O)Nc2ncc3c(n2)CC(C)(C)CC3=O)s1 | 22.5% (inactive)
68 | Cn1c(=O)c(=O)n(C)c2cc(S(=O)(=O)NCCc3ccccc3)ccc21 | 23.4% (inactive)
69 | CN=C1S/C(=C\c2ccc(Sc3ccc(Cl)cc3)o2)C(=O)N1C | 29.4% (inactive)
70 | CCOc1ccc2nc(N3CCCN(C(=O)Nc4ccccc4C)CC3)c(C#N)cc2c1 | 98.1% (active)
71 | COCn1c(COc2ccccc2)nc2ccccc21 | 43.7% (inactive)
72 | CCOC(=O)c1c(NC(=O)c2ccc(Br)o2)sc2c1CCCC2 | 10.2% (inactive)
73 | COc1ccc(CC(=O)Nc2ccc3c(c2)CCC3)cc1S(=O)(=O)N1CCOCC1 | 59.8% (active)
74 | CC(=O)Oc1cccc(N2C(=O)CC(Nc3ccc(N4CCOCC4)cc3)C2=O)c1 (configuration not stated) | 19.9% (inactive)
75 | CSCc1cc(N(C)C)nc(SCc2ccc(Cl)cc2Cl)n1 | 56.7% (active)
76 | O=C(N/N=C/c1ccc(O)cc1)/C(=C/c1ccc([N+](=O)[O-])cc1)NC(=O)c1ccccc1 | -2.6% (inactive)
77 | Cc1ccc(NC(=O)c2nc[nH]c2C(=O)N2CCCCC2)c(C(=O)c2ccccc2)c1 | 40.9% (inactive)
78 | Cc1ccc(OCC(=O)Nc2ccc(-c3nc4ncccc4o3)cc2)cc1 | -6.6% (inactive)
79 | COc1ccccc1NC(=O)CN1CCN(S(=O)(=O)c2ccc(Br)cc2)CC1 | -0.8% (inactive)
80 | O=C(O)C1OC(C(=O)O)C2C1C(F)(F)C2(F)F (configuration not stated) | -22.8% (inactive)
81 | CCS(=O)(=O)N1CCC(C(=O)N2CCN(c3ccccc3)CC2)CC1 | 9.9% (inactive)
82 | Cc1nn(-c2ccccc2)c(Cl)c1C(=O)Nc1ccccc1 | -47% (inactive)
83 | O=C(/C=C/c1ccccc1)N/C(=C/c1ccccc1)C(=O)Nc1ccccc1O | 62.7% (active)
84 | COc1ccc(OC(C)C(=O)Nc2cccnc2)cc1 (configuration not stated) | 3.3% (inactive)
85 | O=C(CSc1nc2c(cnn2-c2ccc(F)cc2)c(=O)[nH]1)N1CCCCCC1 | 1.3% (inactive)
86 | CCCN1Cc2cccc(C(=O)Nc3ccc(S(=O)(=O)N4CCCCCC4)cc3)c2C1=O | 38% (inactive)
87 | Cc1nc(Nc2ccc3c(c2)OCCO3)c2nnn(Cc3ccccc3Cl)c2n1 | 93.2% (active)
88 | CCN(CC)S(=O)(=O)c1cc([N+](=O)[O-])ccc1NNC(=O)Nc1ccccc1 | 25.7% (inactive)

Row | Compound | inhibition
89 | CCOC(=O)c1sc(NC(=O)CSc2nnc(-c3ccco3)o2)c(C(=O)OCC)c1C | 78.6% (active)
90 | CC(C)COC(=O)c1ccc(NC(=O)C2C3C=CC(C3)C2C(=O)O)cc1 (configuration not stated) | 29.9% (inactive)
91 | COc1ccccc1CNC(=O)c1ccc(SC)cc1OC | -50.7% (inactive)
92 | Cc1ccc(N(NC(=O)C(C)(C)O)C(=O)c2ccccc2)cc1C | 2.5% (inactive)
93 | Cn1c(=O)n(C)c2cc(/C=N/NC(=O)c3cccc(Br)c3)ccc21 | -21.3% (inactive)
94 | CCC(=O)c1c[nH]c(C(=O)NCC2CCCO2)c1 (configuration not stated) | -7% (inactive)
95 | O=C(CSCc1ccc(Br)cc1)Nc1ccc(S(=O)(=O)N2CCCCCC2)cc1 | 56.5% (active)
96 | COc1cc2[nH]c(=O)n(CCC(=O)NC3CCN(Cc4ccccc4)CC3)c(=O)c2cc1OC | -15.4% (inactive)
97 | CC(C)OC(=O)CN1C(=O)c2ccccc2C1=O | 4.9% (inactive)
98 | CCc1nc2ccccc2n(CCOCCOCCn2c(=O)c(CC)nc3ccccc32)c1=O | 24.5% (inactive)
99 | CN(C)c1ccnc(Oc2ccc(F)cc2)c1C#N | 40.8% (inactive)
100 | O=C(COc1cc(Cl)c(Cl)cc1Cl)NC(=O)NC1CCCC1 | -13% (inactive)
101 | CCc1nnc(NC(=O)CSc2nnc(COc3ccc(C#N)cc3)n2-c2ccccc2)s1 | 30.3% (inactive)
102 | CCCCCCn1c(CN2CCCC(C)C2)nc2c1c(=O)n(C)c(=O)n2C (configuration not stated) | 9.5% (inactive)
103 | COc1ccc(NC(=O)ON=C2c3ccccc3-c3ccccc32)cc1 | 16% (inactive)
104 | COc1ccc2c(c1)OC(O)(C(F)(F)C(F)F)CC2=O (configuration not stated) | 78.5% (active)
105 | COC(=O)c1ccc(Oc2nc(Nc3ccc(F)cc3)nc(N3CCCC3)n2)cc1 | 31.9% (inactive)
106 | COc1ccc(N2C(=O)CC(N3CCC(C(N)=O)CC3)C2=O)cc1 (configuration not stated) | -20.9% (inactive)
107 | CCCNC(=O)C1CC(=O)N(c2ccc(OCC(=O)Nc3cccc(C)c3C)cc2)C1 (configuration not stated) | 22.1% (inactive)
